Test [1] is described as follows: compound effects on lung adenocarcinoma cell viability – A549, calcein-AM fluorescence, 48 h, basal, profiling panel (AID 1162). Further: test concentration not given here. The conditions noted are these: higher = more signal.
A short description of test [2]: compound effects on differentiated 3T3-L1 adipocyte viability – cell-based, 3T3-L1 adipocytes, calcein-AM fluorescence, 48 h, basal, profiling panel (AID 1163). Further: test concentration not given here. The conditions noted are these: 3T3-L1 adipocytes viability, higher = more signal.
Test [3] in a line: compound effects on hepatocellular carcinoma cell viability – HepG2, calcein-AM fluorescence, 48 h, basal, profiling panel (AID 1164). Further: test concentration not given here. Particulars: higher = more signal.
A short description of test [4]: compound effects on multiple myeloma cell viability – MM1S, calcein-AM fluorescence, 48 h, basal, profiling panel (AID 1165).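 Further: viability of MM1S multiple myeloma cells under basal unstimulated conditions; test concentration not given here.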 Particulars: higher = more signal.
Test [5] can be described thus: calcein-AM signal in unstimulated myeloma cells – cell-based, calcein-AM fluorescence, 48 h, PK04 Diversity Set, profiling panel (AID 1166).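 Further: cells grown under basal conditions without added stimulus; test concentration not given here.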 Particulars: RPMI8226 myeloma viability, higher = more signal.
Test [6] can be described thus: JC-1 mitochondrial signal, unstimulated HepG2 cells – cell-based, JC-1 fluorescence, 24 h, 100 nL compound, profiling panel (AID 1167). Further: test concentration not given here. The conditions noted are these: HepG2 mitochondrial potential, higher = more signal.
Test [7] can be described thus: JC-1 mitochondrial signal, unstimulated adipocytes – cell-based, JC-1 fluorescence, 3T3-L1 adipocytes, 24 h, 100 nL compound, profiling panel (AID 1168). Further: test concentration not given here. The conditions noted are these: JC-1 mitochondrial fluorescence, higher = more signal, called active from +8 up or from −8 down.
A short description of test [8]: JC-1 mitochondrial signal, unstimulated myeloma cells – cell-based, JC-1 fluorescence, RPMI8226, 24 h, 100 nL compound, profiling panel (AID 1169). Further: test concentration not given here. Particulars: JC-1 mitochondrial potential fluorescence, higher = more signal.
A short description of test [9]: JC-1 mitochondrial signal, unstimulated MM1S myeloma – cell-based, JC-1 fluorescence, 24 h, 100 nL compound, profiling panel (AID 1170). Further: test concentration not given here. The conditions noted are these: MM1S mitochondrial potential, higher = more signal.
The nature of test [10]: resazurin metabolic signal in A549 cells – cell-based, resazurin fluorescence, 24 h, PK04 Diversity Set, profiling panel (AID 1171). Further: test concentration not given here. Particulars: A549 viability, higher = more signal, called active from +8 up or from −8 down.
Test [11] in a line: resazurin metabolic signal in HepG2 cells – cell-based, resazurin fluorescence, 24 h, PK04 Diversity Set, profiling panel (AID 1172). Further: test concentration not given here. Particulars: HepG2 viability, higher = more signal.
Test [12] in a line: budding yeast growth changes without added modifier – OD600, strain BY4716, 24 h, basal condition, primary screen (AID 1173). Particulars: S. cerevisiae BY4716 growth, OD600, 24 h; higher = more signal, called active from +8 up or from −8 down.
Test [13] is described as follows: viability profiling in MM1S myeloma cells – cell-based, resazurin fluorescence, basal, 24 h, PK04 Diversity Set, profiling panel (AID 1174). Further: test concentration not given here. Particulars: higher = more signal, called active from +8 up or from −8 down.
For test [14], the target named is Dihydroorotate dehydrogenase (quinone), mitochondrial (Plasmodium falciparum (isolate 3D7)) (UniProt Q08210). Description: inhibition of P. falciparum DHODH – biochemical, C-terminal His tag, absorbance 600 nm, primary screen (AID 1175).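 Further: recombinant parasite enzyme with a five histidine tag at its C terminus; test concentration not given here.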 The conditions noted are these: PfDHODH enzyme, DCIP absorbance 600 nm; higher = more signal, called active from +8 up or from −8 down.
Dihydroorotate dehydrogenase (quinone), mitochondrial (Plasmodium falciparum (isolate 3D7)), sequence (Q08210 whole entry, looked up): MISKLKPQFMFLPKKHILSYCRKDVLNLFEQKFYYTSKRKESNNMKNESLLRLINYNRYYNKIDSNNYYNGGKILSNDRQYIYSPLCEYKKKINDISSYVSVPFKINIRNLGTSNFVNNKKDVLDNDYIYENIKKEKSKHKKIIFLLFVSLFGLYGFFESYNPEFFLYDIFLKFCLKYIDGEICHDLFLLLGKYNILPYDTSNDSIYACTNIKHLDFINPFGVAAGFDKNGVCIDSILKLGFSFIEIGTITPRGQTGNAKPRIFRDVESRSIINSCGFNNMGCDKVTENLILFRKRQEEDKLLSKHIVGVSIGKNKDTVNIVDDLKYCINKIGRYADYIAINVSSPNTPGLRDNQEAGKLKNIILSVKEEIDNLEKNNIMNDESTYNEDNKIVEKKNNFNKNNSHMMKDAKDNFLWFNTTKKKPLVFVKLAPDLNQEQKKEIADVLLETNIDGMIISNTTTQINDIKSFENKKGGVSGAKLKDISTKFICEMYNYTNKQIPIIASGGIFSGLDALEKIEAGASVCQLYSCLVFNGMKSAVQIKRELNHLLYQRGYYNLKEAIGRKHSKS

The nature of test [15]: inhibition of PAO1 biofilm formation – strain PAO1, LB-PBS medium, absorbance 600 nm, primary screen (AID 1176). Further: test concentration not given here. Particulars: P. aeruginosa PAO1 growth/biofilm, A600, 12 h; higher = more signal.
The nature of test [16]: growth modulation of vineyard yeast isolate – strain RM11-1a, OD600, basal, 24 h, primary screen (AID 1177).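 Further: cultures grown under basal conditions with no added stressor; test concentration not given here.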 Particulars: S. cerevisiae RM11-1a growth, OD600, 24 h; higher = more signal, called active from +8 up or from −8 down.
Test [17] in a line: growth of efflux-deficient E. coli DRC39 – strain DRC39, OD650, 24 h, E. coli filamentation inducers, primary screen (AID 1178).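 Further: growth measured as culture turbidity by optical density at 650 nm; test concentration not given here.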 The conditions noted are these: E. coli DRC39 acrAB, higher = more signal, called active from +8 up or from −8 down.
The nature of test [18]: growth of efflux-deficient E. coli DRC39 – strain DRC39, OD650, 48 h, E. coli filamentation inducers, primary screen (AID 1179).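 Further: screen aims at cell division blockers that make cells filament.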 The conditions noted are these: E. coli DRC39 delta-acrAB growth, higher = more signal, called active from +8 up or from −8 down.
A short description of test [19]: viability profiling in RPMI8226 myeloma cells – cell-based, resazurin fluorescence, basal, 24 h, PK04 Diversity Set, profiling panel (AID 1180).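 Further: RPMI8826 multiple myeloma cell line at 5000 cells per well; test concentration not given here.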 Particulars: higher = more signal.
Test [20] concerns the target E3 ubiquitin-protein ligase XIAP (Homo sapiens) (UniProt P98170). Description: small molecules binding XIAP protein – biophysical, small-molecule microarray, fluorescence 635 nm, primary screen (AID 1181).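 Further: score merges 667 nm emission and signal to noise over triplicate slides.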 The conditions noted are these: higher = more signal.

Activity calls are given as the source filed them. Unless noted, how the calls were made is not given here.

E3 ubiquitin-protein ligase XIAP (Homo sapiens), sequence (P98170 whole entry, looked up): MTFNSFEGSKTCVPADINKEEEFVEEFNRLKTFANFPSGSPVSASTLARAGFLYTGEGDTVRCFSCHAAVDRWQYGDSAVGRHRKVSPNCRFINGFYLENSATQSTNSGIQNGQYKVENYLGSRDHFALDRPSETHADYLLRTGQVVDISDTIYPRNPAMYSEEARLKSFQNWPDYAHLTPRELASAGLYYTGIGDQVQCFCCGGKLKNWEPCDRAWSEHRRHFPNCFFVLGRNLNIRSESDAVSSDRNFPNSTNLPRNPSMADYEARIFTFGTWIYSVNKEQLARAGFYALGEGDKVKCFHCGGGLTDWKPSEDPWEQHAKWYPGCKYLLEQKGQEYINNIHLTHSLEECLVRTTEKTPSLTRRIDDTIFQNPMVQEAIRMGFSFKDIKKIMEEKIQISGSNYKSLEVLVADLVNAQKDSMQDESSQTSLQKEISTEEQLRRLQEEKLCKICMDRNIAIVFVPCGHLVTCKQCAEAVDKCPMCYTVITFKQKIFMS

For `C[C@H]1C2[C@H](Cc3ccccc3)NC(=O)[C@]23C(=O)N[C@@H](Cc2ccccc2)C(=O)N2CCC[C@H]2C(=O)NC/C=C/CC/C=C/C3[C@@H]2O[C@]12C` (stereo not given in full), the z-score in test [1] was -0.168; in test [2] it was 1.18; in [3] it was -0.512; in test [4], -0.132; in test [5] it was -0.876; in test [6] it was 1.11. The z-score in test [7] was 0.308 (inactive); in [8], 0.0536; in test [9], 0.793; in test [10] it was -0.0612 (inactive); in [11], -0.661; in test [12], 0.321 (inactive). For the same compound, the z-score in test [13] was -0.299 (inactive); in [15], 0.355 (inactive); in [16] it was -0.0615 (inactive); in test [17], 0.159 (inactive); in test [18] it was -0.882 (inactive); in test [19], -0.39. Moreover, the composite z-score in test [14] is -0.0587 (inactive); in test [20], -0.0663.

With `COCCCNC(=O)[C@]1(Cc2ccccc2CN=[N+]=[N-])N=C(c2ccc(OCCCO)cc2)O[C@@H]1c1ccccc1N=[N+]=[N-]`, the z-score in test [1] was -0.532; in test [2] it was -0.541; in [3], -0.576; in [4] it was -2.96; in test [5], -3.93; in test [6], 1.27. Moreover, the z-score in [7] is 1.16 (inactive); in test [8], -1.12; in [9], -2.77; in test [10], -2.12 (inactive); in test [11], -1.99; in test [12] it was 0.234 (inactive). The z-score in test [13] is -4.37 (inactive); in test [15], 1.24 (inactive); in test [16] it was 0.995 (inactive); in [17], 0.703 (inactive); in [18], 0.692 (inactive); in test [19], -3.63. The composite z-score in test [14] is 0.553 (inactive); in test [20], 0.43.

Take `COc1ccc(C(=O)Nc2ccc(CN3C(=O)[C@]4(O[C@H](CC(=O)N(CCO)Cc5ccccc5)[C@@H]([Si](C)(C)c5ccc(OC)cc5)[C@@H]4C)c4ccccc43)cc2)cc1`: the z-score in test [1] is -0.937; in test [2], 1.19; in test [3], -1.52; in test [4] it was -1.92; in test [5] it was -2.73; in test [6] it was 0.353. Besides, the z-score was 0.324 (inactive) in test [7]; -1.02 in [8]; -0.692 in test [9]; -2.04 (inactive) in [10]; -1.18 in test [11]; 0.352 (inactive) in [12]. In addition, the z-score is -1.94 (inactive) in test [13]; 0.671 (inactive) in test [15]; 2.51 (inactive) in test [16]; -0.225 (inactive) in test [17]; -0.575 (inactive) in [18]; -1.84 in test [19]. Further, the composite z-score in test [14] is -0.633 (inactive); in test [20], -0.209.

Consider `C=CCNC(=O)[C@H]1[C@@H]2C(=O)O[C@@H](c3ccccc3)[C@@H](c3ccccc3)N2[C@@H](c2ccc(OCCO)cc2)[C@]12C(=O)N(C(=O)OCCOC)c1ccc(C#CCNC(N)=O)cc12`, for which the z-score was 0.0935 in test [1]; -0.585 in [2]; 0.854 in test [3]; 0.952 in test [4]; 1.27 in [5]; 0.0391 in test [6]. In addition, the z-score in [7] was 0.668 (inactive); in test [8] it was -0.596; in [9], -0.919; in [10], -0.226 (inactive); in [11], 0.263; in test [12], 1.88 (inactive). Moreover, the z-score in test [13] is 0.31 (inactive); in [15] it was 1.45 (inactive); in [16], 3.01 (inactive); in [17], 1.45 (inactive); in test [18], 1.24 (inactive); in test [19], 1.09. Moreover, the composite z-score in test [14] was -0.193 (inactive); in test [20], 0.0313.

For the compound `CN1C(=O)C2C=CC(C(O)COCc3ccccc3)N(Nc3ccc([N+](=O)[O-])cc3[N+](=O)[O-])C2C1=O` (stereo not given), the z-score in test [1] is 1.02; in test [2], -0.611; in test [3], -0.832; in test [4], -1.38; in test [5] it was -0.988; in test [6], -0.681. For the same compound, the z-score in test [7] was -0.985 (inactive); in test [8], -0.141; in test [9], -0.815; in test [10], -0.583 (inactive); in test [11], -0.473; in [12], -2.33 (inactive). The z-score in [13] was -0.407 (inactive); in [15], 0.558 (inactive); in test [16], 0.288 (inactive); in test [17], -0.143 (inactive); in test [18], -0.445 (inactive); in test [19], -0.143. Besides, the composite z-score was -0.42 (inactive) in test [14] and 0.12 in test [20].

On to `[N-]=[N+]=NCc1ccccc1[C@H]1OC(c2ccc(OCCCO)cc2)=N[C@@]1(Cc1ccccc1N=[N+]=[N-])C(=O)O`, for which the z-score in test [1] was -0.374; in [2] it was -1.69; in test [3] it was 0.312; in test [4], -0.934; in test [5], -0.984; in [6], -2.04. Moreover, the z-score in test [7] is 0.0914 (inactive); in test [8], -0.763; in test [9], -0.596; in test [10] it was 0.216 (inactive); in test [11], 0.539; in test [12], -4.15 (inactive). The z-score in test [13] is 0.119 (inactive); in test [15], 0.535 (inactive); in [16], -0.123 (inactive); in [17] it was -0.539 (inactive); in [18] it was -0.779 (inactive); in [19], -0.0412. The composite z-score in test [14] was -0.862 (inactive); in test [20] it was 0.166.

For the compound `COCCOC(=O)N1C(=O)[C@@]2(c3cc(C#CC4=CCCCC4)ccc31)[C@H](C(=O)N1CCCCCCC1)[C@H]1C(=O)O[C@H](c3ccccc3)[C@H](c3ccccc3)N1[C@@H]2c1ccccc1OCCO`, the z-score in test [1] is -0.314; in test [2], 0.922; in [3] it was -0.107; in test [4] it was -0.99; in test [5], -0.813; in test [6], 0.0436. In addition, the z-score in test [7] was 0.992 (inactive); in test [8], -0.966; in test [9], -0.982; in test [10] it was 0.356 (inactive); in [11] it was 1.84; in test [12] it was 0.615 (inactive). Also, the z-score in test [13] is 0.209 (inactive); in test [15], 0.526 (inactive); in test [16], 0.511 (inactive); in [17] it was -0.294 (inactive); in test [18], -1.14 (inactive); in test [19], 0.185. Besides, the figures for the composite z-score in [14] and in test [20] were -0.434 (inactive) and -0.0244, respectively.

Turning to `CC(C)C[C@@H]1NC(=O)[C@@H]2C[C@H](C(=O)NCCCCCCNC(=O)CS)[C@H](c3ccc(O)cc3)N2C1=O`, the z-score in test [1] is 0.191; in [2] it was 0.963; in test [3], -0.892; in test [4], -0.523; in [5], 0.037; in test [6], -1.69. The z-score was -0.226 (inactive) in [7]; -0.684 in test [8]; -0.391 in [9]; -0.399 (inactive) in [10]; 0.0799 in test [11]; -0.295 (inactive) in [12]. Also, the z-score in [13] was -0.471 (inactive); in test [15], 1.97 (inactive); in [16], 0.199 (inactive); in test [17], 0.306 (inactive); in [18], -0.874 (inactive); in test [19], -0.898. The results for the composite z-score in test [14] and in test [20] were -0.283 (inactive) and 0.291, respectively.

Source of the values: PubChem BioAssay.
